Assay outcomes deposited in PubChem by National Center for Advancing Translational Sciences (NCATS).
Many of the other results were omitted from the sample, so hits are more common in it than they were.
HT1080NT lethal – kills 2HG-producing HT-1080-NT fibrosarcoma cells | actives 1.6% (n = 360,000) | HT-1080-NT fibrosarcoma viability, CellTiter-Glo ATP luminescence, 48 h | Potency, µM (doses to about 46.1 µM), actives largely listed as cytotoxic;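 further: NT is the 2HG producing partner of a matched IDH1 knockdown line; nearly all actives have a fitted effect of over 55% in size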
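Viability by CellTiter-Glo luminescence after 48 h compound exposure at 37C of HT-1080-NT cells (750/well, RPMI, 5% FBS). % activity scaled between DMSO wells and medium-only wells, then curve-fitted and categorized by curve class.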
DT40 TDP1 CPT – growth inhibition of DT40 Tdp1-/-;hTDP1 cells with camptothecin (screen for TDP1 inhibitors). chicken DT40 Tdp1-/-;hTDP1 cells + 20 nM CPT, ATP luminescence, 48 h. Potency, µM (doses to about 46.2 µM), most hits filed as inhibitors. actives 12% (n = 420,000); further: nearly all actives have a fitted effect of over 55% in size
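Chicken DT40 Tdp1-/- cells complemented with human TDP1, 400 cells/well, exposed to compounds plus 20 nM camptothecin for at least 48 h at 37 C; viability read as ATP content by CellTiter-Glo luminescence.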
IL1B secr inh – blocks inflammasome-driven IL-1 beta release; THP-1 LPS/ATP IL-1B secretion, AlphaLISA, 16 h; hits give low values; activity change, % at 57.5 µM; actives 4.7% (n = 360,000); in the data active means activity change below about -50%; inconclusive means mostly about -30% to -49%
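Secreted IL-1B measured by AlphaLISA bead assay after 16 h compound exposure of THP-1 cells; compounds (final up to 57.5 uM) added 1 h before LPS (250 ng/mL) and ATP (1.25 mM) stimulation; lower signal means less secretion.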
12-LOX inh – inhibitors of human 12S-lipoxygenase ALOX12. Potency, µM (top dose mostly 108 µM), hits mostly inhibitors. purified 12hLO, xylenol orange hydroperoxide absorbance. actives 1.1% (n = 580,000). P18054
Target sequence (P18054 whole entry, looked up): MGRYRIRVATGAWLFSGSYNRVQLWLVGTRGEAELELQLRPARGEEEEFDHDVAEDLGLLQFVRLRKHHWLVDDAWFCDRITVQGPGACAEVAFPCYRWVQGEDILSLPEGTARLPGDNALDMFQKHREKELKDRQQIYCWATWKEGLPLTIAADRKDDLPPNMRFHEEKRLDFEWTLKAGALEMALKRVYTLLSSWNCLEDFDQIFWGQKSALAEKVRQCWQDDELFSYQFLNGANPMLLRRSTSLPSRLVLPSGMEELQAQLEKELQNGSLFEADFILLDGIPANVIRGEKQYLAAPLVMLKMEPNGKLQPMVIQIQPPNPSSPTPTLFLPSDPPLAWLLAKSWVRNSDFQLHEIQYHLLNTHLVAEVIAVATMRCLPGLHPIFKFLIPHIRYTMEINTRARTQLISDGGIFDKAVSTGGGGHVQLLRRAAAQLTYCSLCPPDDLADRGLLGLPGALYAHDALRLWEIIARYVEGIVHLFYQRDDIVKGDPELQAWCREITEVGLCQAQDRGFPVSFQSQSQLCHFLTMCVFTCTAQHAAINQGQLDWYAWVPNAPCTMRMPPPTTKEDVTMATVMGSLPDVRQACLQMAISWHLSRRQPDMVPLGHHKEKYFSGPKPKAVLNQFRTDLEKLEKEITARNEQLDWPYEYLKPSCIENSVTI
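Purified human 12hLO at 150 nM in 25 mM Hepes, 0.01% Triton X-100, pH 7.0, preincubated 15 min at room temperature with compound. Reaction started with 40 uM arachidonic acid, 30 min at room temperature. Hydroperoxide measured by Fe-xylenol orange, 573/405 nm absorbance ratio.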
DT40 TDP1 no CPT – qHTS for Inhibitors of human tyrosyl-DNA phosphodiesterase 1 (TDP1): qHTS in cells in absence of CPT; DT40 Tdp1-/- hTDP1 cells, no CPT, ATP luminescence, 48 h; Potency, µM (doses to about 46.2 µM), most hits filed as inhibitors; actives 15% (n = 420,000); AID 686978, 2013; further: nearly all actives have a fitted effect of over 55% in size
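Chicken DT40 Tdp1-/- cells stably complemented with human TDP1 were seeded at 400 cells/well with DMSO in place of 20 nM camptothecin. After compound pinning, cells grew at least 48 hr at 37 °C; viability read by CellTiter-Glo luminescence.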
HT1080 IDH1KD tx – kills HT-1080 cells with IDH1 knockdown; Potency, µM (titrated, usually from 46.1 µM), usual class: cytotoxic; actives 2% (n = 360,000); HT-1080 IDH1 knockdown viability, ATP luminescence, 48 h
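Assay cells: HT-1080 with IDH1 knockdown, 750 per well, RPMI/5% FBS. Exposure: 48 h at 37 °C following 2 h pre-incubation. Read: CellTiter-Glo luminescence; fitted concentration-response, curve class assigned.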
Hits are given with their value; 0 = inactive; ? = inconclusive; - = not tested or not shown. Unless noted, the call rests on the fitted dose curve; in most records, active means well fitted curve in the direction sought with a large enough effect; inconclusive means small, poorly fitted or top-dose-only effect, or another doubt; inactive means no such curve, though single readings can be large; an effect the other way counts as inactive or inconclusive.

SMILES | HT1080NT lethal | DT40 TDP1 CPT | IL1B secr inh | 12-LOX inh | DT40 TDP1 no CPT | HT1080 IDH1KD tx
CCOc1ccc(Cn2c(CNS(=O)(=O)c3ccc(CC)cc3)nc3cccnc32)cc1 | - | ? | - | 0 | ? | -
Cc1ccc(S(=O)(=O)c2c(COC(=O)c3ccc(Cl)cc3)c(-c3ccccc3)nn2C)cc1 | 0 | 16µM | 0 | 0 | ? | 0
O=C(CNC1=NCCS1)c1c[nH]c2ccccc12 | - | 0 | - | - | ? | -
COc1ccc(-c2cc(C(F)(F)F)n3nc(C(=O)N4CCN(C(=O)c5ccco5)CC4)cc3n2)cc1 | 0 | 15µM | 0 | 0 | 21µM | 0
COc1ccc(S(=O)(=O)N(C)C[C@H]2Oc3ncc(C#CC4(O)CCCC4)cc3C(=O)N([C@@H](C)CO)C[C@@H]2C)cc1 | 0 | 9.2µM | 0 | ? | ? | 0
CCCn1nc(C(=O)N2CCSCC2)c2ccccc2c1=O | - | - | - | 0 | - | -
c1ccc(C2[C@H]3CN(Cc4cccnc4)[C@H](c4ccccc4)C34CC2(c2ccccc2)C4)cc1 (some centres not stated) | ? | ? | 0 | 0 | 15µM | ?
C[C@@H](N)C(=O)N1CCC(C(=O)Nc2cccc(-c3cccc(Cl)c3)c2)CC1 | - | - | - | 0 | - | -
CN(C)C[C@@H]1CN(S(C)(=O)=O)C[C@H]1NC(=O)C1(C)CCOCC1 | - | - | - | 0 | - | -
CC(=O)Nc1cccc(NC(=O)Cc2cccs2)c1 | 0 | 0 | 0 | ? | 0 | 0
CC(C)(CC(=O)O)CC(=O)N1CC[C@H]2NC(=O)N(c3ccccc3)C(=O)[C@H]21 | - | - | - | 0 | - | -
CCOc1cc(/C=N/NC(=O)N/N=C/c2ccc(O)c(OCC)c2)ccc1O | 1.84µM | 2.59µM | ? | 0 | 2.91µM | 2.59µM
N#CC1=C(N)NC(SCc2ccc(F)cc2)=C(C#N)C12CCCCC2 | 21µM | 23µM | 0 | ? | 26µM | 23µM
COC(=O)c1ccc(NC(=O)c2nn(C)c3c2CS(=O)(=O)c2ccccc2-3)cc1 | - | 0 | - | 0 | 0 | -
CC12CCC(C(=O)NCc3ccc4c(c3)OCO4)(C(=O)C1=O)C2(C)C (configuration not stated) | 0 | 0 | 0 | 0 | 0 | 0
COc1cccc(C(=O)N2CCCCCC2c2nc(C)no2)c1 (configuration not stated) | - | - | - | 0 | - | -
COc1ccccc1N1CCN(S(=O)(=O)c2ccc(-c3cnc(C4CC4)o3)cc2)CC1 | 0 | ? | 0 | 0 | 20.6µM | 0
O=S(=O)(/C(=C/c1ccc2ccccc2c1)c1nc2ccccc2[nH]1)c1ccccc1 | - | - | - | 0 | - | -
COC(=O)c1ccc(/C=N\NC(=O)c2c(C)nc3ccc(Cl)cn23)cc1 | 0 | ? | 0 | - | 10.3µM | 0
O=C(Nc1ccccc1)N(Cc1ccc(F)cc1)c1ccccn1 | - | ? | - | 0 | ? | -
N#CC1=C(N)NC(SCC(=O)O)=C(C#N)C12CCCC2 | 0 | 0 | 0 | ? | 0 | 0
Cn1c(CCC(=O)Nc2cc(S(C)(=O)=O)ccc2Cl)nc2cc(S(=O)(=O)N3CCOCC3)ccc21 | 0 | 0 | 0 | 45µM | 0 | 0
COc1ccc(N2C(=O)CC(N3CCC(c4nc5ccccc5[nH]4)CC3)C2=O)cc1 (configuration not stated) | 0 | ? | 0 | 0 | ? | 0
CC1COCCN1Cc1coc(-c2cccc(F)c2)n1 (configuration not stated) | - | - | - | 0 | - | -
CCCOc1ccc(C(=O)Nc2ccc3oc(-c4ccc(N(C)C)cc4)nc3c2)cc1 | - | 0 | - | 0 | 0 | -
CCN(C(=O)CCN1C(=O)/C(=C/c2ccccc2)SC1=S)C1CCS(=O)(=O)C1 (configuration not stated) | ? | 18µM | -83 | 0 | ? | ?
O=C(CN1C(=O)NC2(CCS(=O)(=O)CC2)C1=O)NCc1ccccc1Cl | - | - | - | 0 | - | -
N#Cc1ccc(CN2CCN(C(=O)CCNS(=O)(=O)c3ccc(F)c(Cl)c3)CC2)cc1 | 0 | ? | 0 | 0 | 18µM | 0
COC(=O)[C@]1(Cc2ccccc2)N[C@H](CN(C)C(=O)c2ccc(C)cc2)[C@@H]2C(=O)N(Cc3ccccc3)C(=O)[C@@H]21 | 0 | ? | 0 | 0 | 18µM | 0
